# Results taken from PubChem BioAssay (NCATS).
# Inconclusive results are not listed. Entries that show only a call come without a potency. Values without a mark were called inactive. The source made the active and inactive calls. Calls come from the whole dose curve; as a rule, active = well fitted curve in the direction sought with a large enough effect; inconclusive = small, poorly fitted or top-dose-only effect, or another doubt; inactive = no such curve, though single readings can be large; an effect the other way counts as inactive or inconclusive. *1 amine or outer side, *2 acyl side, *3 side chain or, on linkers, in order; H or OH if unused. Where a SMILES comes first, the peptide text is derived from it. [ ]: non-standard residue; d: D form. X13 = O=C(C(CC(O)CO)O[*:1])[*:2]; NMeV = CN[CH](C(=O)O)C(C)C; NMeA = CN[CH](C)C(=O)O; βAla = NCCC(=O)O
# Assays:
# [1] = target: Calcium and integrin-binding protein 1 (Homo sapiens) (UniProt Q99828); experiment: Primary qHTS for Identification of Calcium Integrin Binding Protein 1 (CIB1) Competitor (AID 1508620);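 note: GST tagged CIB1 binding a fluorescein labelled alphaIIb integrin peptide tracer; top concentration of the series differs between compounds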
# Chain of Calcium and integrin-binding protein 1 (Homo sapiens) (Q99828 whole entry, looked up): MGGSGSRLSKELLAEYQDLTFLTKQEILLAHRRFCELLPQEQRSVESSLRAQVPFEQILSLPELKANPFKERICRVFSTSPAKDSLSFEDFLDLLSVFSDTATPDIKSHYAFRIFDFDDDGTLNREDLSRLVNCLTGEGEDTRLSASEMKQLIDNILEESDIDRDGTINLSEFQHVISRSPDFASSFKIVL
# How it was run: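 Fluorescence polarization competition: GST-tagged CIB1 (1 uM final) preincubated with compound 15 min at room temperature, then FITC-labelled alphaIIb peptide (100 nM final) added. After 15 min at room temperature, polarization read at Ex 480/Em 540.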
# [2] = Primary qHTS for inhibitors of nuclear receptor binding SET domain protein 2 (NSD2) in an isogenic RCH-ACV NSD2 p.E1099K mutant (9B) (AID 1645876); note: nearly all actives have a fitted effect of over 70% in size
# [3] = Primary qHTS for inhibitors of nuclear receptor binding SET domain protein 2 (NSD2) in an RCH-ACV wild type WT cells (2C) (AID 1645877); note: nearly all actives have a fitted effect of over 70% in size
structure (smiles),measurement,setting,value
C=C1C(=O)O[C@@H]2/C=C(\C)CC/C=C(\C(=O)O[C@@H]3O[C@H](CO)[C@@H](O)[C@H](O)[C@H]3O)CC[C@@H]12,Potency,[1],inactive
same,Potency,[2],inactive
COC(=O)C1=CO[C@@H](O[C@@H]2O[C@H](CO)[C@@H](O)[C@H](O)[C@H]2O)[C@@H]2C(CO)=CC[C@H]12,Potency,[1],inactive
same,Potency,[2],inactive
C=CC1(C)CC=C2C(CCC3C(C)(C(=O)O)CCCC23C)C1 (centres undefined),Potency,[1],inactive
same,Potency,[2],inactive
CCC(C)C1NC(=O)C2CCCN2C(=O)C(CC(O)CO)OC(=O)CCNC(=O)C(C)N(C)C(=O)C(C(C)C)N(C)C1=O (centres undefined) (cyclo([X13]PI[NMeV][NMeA][βAla]); configuration not given here),Potency,[1],inactive
same,Potency,[2],inactive
O=C(O[C@@H]1O[C@H](CO)[C@@H](O)[C@H](O)[C@H]1O)c1ccccc1,Potency,[1],inactive
same,Potency,[2],inactive
CC/C=C\[C@H](O)[C@H](O)C1=C(C)C(=O)[C@]2(O1)C(=O)N[C@@](O)(C(=O)c1ccccc1)[C@@H]2O,Potency,[1],inactive
same,Potency,[2],inactive
COC(=O)c1cc(OC)cc(OC)c1C(=O)c1c(OC)cc2c(c1O)C1CCC(O)C(C)(O2)O1 (centres undefined),Potency,[1],inactive
same,Potency,[2],inactive
COc1cc(C(=O)OCC2=CCC3C(C(=O)O)=COC(O[C@@H]4O[C@H](CO)[C@@H](O)[C@H](O)[C@H]4O)C23)ccc1O (some centres undefined),Potency,[1],inactive
same,Potency,[2],inactive
Cc1cn2cc(CC(=O)N3CCC4(CC3)CN(Cc3ccc(-n5nccn5)cc3Cl)C4)nc2s1,Potency,[1],inactive
same,Potency,[2],inactive
CCC(C)C(C(=O)O)N1Cc2c(OCC=C(C)C)c(C)c(OC)c(C(=O)O)c2C1=O (centres undefined),Potency,[1],inactive
same,Potency,[2],inactive
COC(=O)C1=COC(OC2OC(CO)C(O)C(O)C2O)C2C(COC(=O)/C=C/c3ccc(O)c(O)c3)C(O)C(O)C12 (centres undefined),Potency,[1],inactive
same,Potency,[2],inactive
C[C@@H]1O[C@@H](O[C@@H]2[C@@H](O)[C@H](O[C@H]3[C@H](O[C@H]4CC[C@@]5(C)C(CC[C@]6(C)C5CC=C5[C@@H]7CC(C)(C)CC[C@]7(C(=O)O[C@@H]7O[C@H](CO)[C@@H](O)[C@H](O)[C@H]7O)CC[C@]56C)C4(C)C)O[C@H](C(=O)O)[C@@H](O)[C@@H]3O)OC[C@H]2O)[C@H](O)[C@H](O)[C@H]1O (some centres undefined),Potency,[1],inactive
same,"activity change, negative = viability loss",[2],2.27% [at 9.23 µM]
O=C(OCC1=CC(Cl)C(O)C(OC(=O)c2ccccc2)C1O)c1ccccc1 (centres undefined),Potency,[1],inactive
same,Potency,[2],inactive
C[C@]1(OC(=O)/C=C/c2ccc(O)cc2)C[C@@H](O)[C@]2(O)C=CO[C@@H](O[C@@H]3O[C@H](CO)[C@@H](O)[C@H](O)[C@H]3O)C12 (some centres undefined),Potency,[1],inactive
same,Potency,[2],inactive
O=C(OCC1=C[C@@H](O)[C@@H]2C=CO[C@@H](O[C@@H]3O[C@H](CO)[C@@H](O)[C@H](O)[C@H]3O)[C@H]12)c1ccc(O)cc1,Potency,[1],inactive
same,Potency,[2],inactive
COc1cc(O)cc(C)c1C(=O)OC1C(CO)OC(n2ccc(=O)[nH]c2=O)C1OC(C)=O (centres undefined),Potency,[1],inactive
same,Potency,[2],inactive
COc1ccc(C(=O)CC(=O)O)c2c1C=CC(C)(C)O2,Potency,[1],inactive
same,Potency,[2],inactive
same,Potency,[3],inactive
C=C1CC[C@@]2(OC1)O[C@H]1CC3[C@@H]4CC=C5C[C@@H](O)C[C@@H](O[C@@H]6OC[C@H](O)[C@H](O)[C@H]6O[C@@H]6O[C@@H](C)[C@H](O)[C@@H](O)[C@H]6O)[C@]5(C)C4CC[C@]3(C)[C@H]1[C@@H]2C (some centres undefined),Potency,[1],inactive
same,Potency,[2],inactive
CC1(C)C[C@H]2C=C(C=O)[C@]3(C(=O)O)C[C@]3(C)[C@H]2C1,Potency,[1],inactive
same,Potency,[2],inactive
CC(O)CCc1ccc(O[C@@H]2O[C@H](CO)[C@@H](O)[C@H](O)[C@H]2O)cc1 (some centres undefined),Potency,[1],inactive
same,Potency,[2],inactive
Cc1occc1C(=O)n1ccnc1,Potency,[1],inactive
same,Potency,[2],inactive
CC1(C)CC[C@]2(C(=O)O)CC[C@]3(C)C(=CCC4[C@@]5(C)CC[C@H](O[C@@H]6O[C@H](C(=O)O)[C@@H](O)[C@H](O[C@@H]7O[C@H](CO)[C@H](O)[C@H](O)[C@H]7O)[C@H]6O[C@@H]6O[C@H](CO)[C@@H](O)[C@H](O)[C@H]6O)C(C)(C)C5CC[C@]43C)[C@@H]2C1 (some centres undefined),"activity change, negative = inhibition",[1],10.7% [at 12.4 µM]
same,"activity change, negative = viability loss",[2],-9.66% [at 4.96 µM]
C/C=C/C=C/C(O)=C1/C(=O)[C@]2(C)C3/C(=C(O)/C=C/C=C/C)C(=O)C4(C)C1[C@]1(C)O[C@@]4(O)[C@@]3(C)O[C@@]12O,Potency,[1],inactive
same,Potency,[2],inactive
COc1cc(CC2COC(c3ccc(OC4OC(CO)C(O)C(O)C4O)c(OC)c3)C2CO)ccc1O (centres undefined),Potency,[1],inactive
same,Potency,[2],inactive
